Assay outcomes from PubChem BioAssay.
Mm-Cpn inhibitor = inhibitors of Methanococcus maripaludis chaperonin TRiC (MmCpn) | AID 504842 | purified Mm-Cpn ATPase, ADP Transcreener TR-FRET | 330,000 tested, 0.031% active | Potency, µM (highest dose often 76.9 µM), without a hit: top-dose activity, negative = inhibition, actives largely listed as inhibitors; also: % is scaled to controls: 0 for no effect and ±100 for the full control effect; nearly all actives have a fitted effect of over 80% in size
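Eu-cryptate anti-ADP/ADP-d2 competition gives a ratio inversely related to ADP. Enzyme at 25 nM was pre-exposed to compound for 10 min, then given 10 uM ATP for 30 min, 37°C throughout.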
aSyn rescue = inhibitors of alpha-synuclein toxicity in yeast; Yeast expressing alpha-synuclein, growth rescue, BacTiter-Glo, 24 h; Potency, µM (titrated, usually from 46.1 µM), for the others: at the highest dose growth rescue (activation), actives largely listed as activators; 370,000 tested, 0.14% active; also: % of control where 0% means no effect; nearly all actives have a fitted effect of over 65% in size
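Readout is rescue of growth in alpha-synuclein-expressing yeast, so inhibitors of toxicity appear as activators. Growth after 24 hr at 30 deg C in galactose medium is quantified by luminescence.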
Abeta yeast res = restores growth of yeast expressing A-beta42 peptide | yeast expressing A-beta42, growth rescue, OD600, 48 h; response scale: 0% DMSO, 100% iron-clioquinol control | Potency, µM (titrated, usually from 46.1 µM), usual class: activators | 410,000 tested, 0.063% active; also: nearly all actives have a fitted effect of over 55% in size
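Yeast growth medium received pinned compounds, then yeast cells expressing toxic A-beta were added; plates incubated at 30 C for 48 hr. Growth read as absorbance at 600 nm, normalized to DMSO and equimolar FeCl3 plus clioquinol controls.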
ClpP mod = qHTS Assay for Activators of ClpP; 340,000 tested, 1.9% active; purified B. subtilis ClpP, FRET peptide cleavage, 20 min; Potency, µM (top dose mostly 57.5 µM), without a hit: at the top dose activity change, negative = active; ATP-dependent Clp protease proteolytic subunit (Bacillus subtilis (strain 168)), P80244; active = well fitted falling curve with a large enough effect; inconclusive = small, poorly fitted or top-dose-only effect; inactive = no such curve, though single readings can be large or run the other way; also: the source files actives as falling curves though it sought activators and does not explain the sign; nearly all actives have a fitted effect of over 65% in size
Target sequence (P80244 whole entry, looked up): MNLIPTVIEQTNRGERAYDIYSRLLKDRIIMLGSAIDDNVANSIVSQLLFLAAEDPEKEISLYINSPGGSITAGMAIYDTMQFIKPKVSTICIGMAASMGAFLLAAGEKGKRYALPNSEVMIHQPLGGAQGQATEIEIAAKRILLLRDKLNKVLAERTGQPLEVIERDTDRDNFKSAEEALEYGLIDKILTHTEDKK
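Buffer: 100 mM Tris/HCl pH8, 100 mM KCl, 0.05% low protease BSA, 2.5% glycerol, 0.01% Tween-20. ClpP 10 microg/mL final; 20 min RT; delta FRET normalized to ADEP and DMSO controls.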
TDP-43 yeast inh = rescues yeast growth from TDP-43 toxicity; TDP-43 expressing yeast growth rescue, BacTiter-Glo, 24 h; Potency, µM (doses to about 46.1 µM), for the others: at the highest dose growth rescue (activation), usual class: activators; 410,000 tested, 1.8% active; also: % of control where 0% means no effect; nearly all actives have a fitted effect of over 50% in size
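Galactose-induced TDP-43 yeast, OD600=0.02, compound pinned; 24 hr, 30 deg C; BacTiter-Glo luminescence for growth. Inhibitors of TDP-43 toxicity read as activators.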
FUS yeast rescue = rescues growth of FUS-expressing yeast. 390,000 tested, 0.24% active. S. cerevisiae FUS-expressing, growth rescue, OD600, 24 h. AID 1347120. Potency, µM (doses to about 76.6 µM), hits mostly activators;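 also: plate controls were DMSO vehicle for no effect and reference control for full effect; nearly all actives have a fitted effect of over 55% in size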
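Restored growth of FUS-toxic S. cerevisiae, read as 600 nm absorbance after 24 h at 30C in galactose medium (starting OD 0.005). Controls CP55940 and DMSO.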
* = called active by the depositor; i = inactive; ? = inconclusive; / = no result given; [ ] = remark or other dose. In the library only some 3.6% were active in any assay of this set; here they are far more common. Unless noted, calls follow the shape of the dose curve; as a rule, active = well fitted curve in the direction sought with a large enough effect; inconclusive = small, poorly fitted or top-dose-only effect, or another doubt; inactive = no such curve, though single readings can be large; an effect the other way counts as inactive or inconclusive. Potency is read from the fitted curve at half-maximal effect.

SMILES	Mm-Cpn inhibitor	aSyn rescue	Abeta yeast res	ClpP mod	TDP-43 yeast inh	FUS yeast rescue
CC(=O)c1cccc(NC(=O)C2Cc3c(-c4ccc(Cl)cc4)ccnc3O2)c1 (stereo not drawn)	/	?	i	5%	?	40µM*
O=C(Nc1nnc(C2=COCCO2)o1)c1cccc([N+](=O)[O-])c1	0%	-2%	i	-2%	9%	i
COc1ccc(-c2c(C)nn3c(C)cc(C)nc23)cc1	-1%	-6%	i	-8%	14µM*	i
Cc1cc(Cl)cc(C)c1OCC(=O)N1CCN(c2ncccn2)CC1	1%	0%	i	-10%	13µM*	i
Cc1nnc(NCc2ccco2)c2ccccc12	1%	-8%	i	25µM*	-9%	i
Cc1ccc(C(=O)c2cn(Cc3ccccc3C)c3nc(C)ccc3c2=O)cc1	/	/	i	-1%	?	25µM*
O=C(/C=C/c1ccc2c(c1)OCO2)NCCCN1CCOCC1	-3%	-6%	i	16µM*	-3%	/
OC(c1ccc(F)c(F)c1)c1nc(-c2cccs2)cs1 (stereo not drawn)	/	0%	i	1%	22µM*	i
COc1ccccc1OCC(=O)OC/C(O)=C(\C#N)c1nc2ccccc2[nH]1	-13%	0%	i	-2%	15%	i
O=C(NCc1ccccc1Cl)c1ccccc1NC(=O)c1nsc2ccccc12	/	/	i	98%	-5%	i
COc1cccc(-c2cccc(-c3nc(C(=O)Nc4ccc(-c5ccccc5)cc4)cc4c3[C@H](CCO)N(S(=O)C(C)(C)C)C4)c2)c1 (stereo partly drawn)	/	-15%	i	-12%	0%	28µM*
COC(=O)CCC1NC(=O)C(Cc2c[nH]c3ccccc23)NC(=O)C2CC(=O)OC(C)C(NC(=O)C(C)NC(=O)C3CCCN3C(=O)C3CCCN3C(=O)C(C)NC(C)=O)C(=O)NC(CC(C)C)C(=O)NC(CCCCNC(=O)CCC(C(=O)NC(Cc3ccc(O)cc3)C(=O)O)NC1=O)C(=O)NC(Cc1c[nH]c3ccccc13)C(=O)N1CCCC1C(=O)NC(CO)C(=O)N2 (stereo not drawn)	/	/	/	/	/	i
O=C(OCC#CCSc1nnc(-c2ccc(F)cc2)o1)c1ccc(F)cc1	/	/	/	/	/	i
Cc1csc(NC(=O)c2cc3c(s2)CCCC3)n1	?	-37%	i	-7%	28µM*	i
CCCCCNC(=O)c1ccc2c(=O)n(CCOC)c(=O)[nH]c2c1	0%	0%	i	?	7%	i
CCc1ccc(C(=O)c2cn(CC(=O)Nc3cc(OC)ccc3OC)c3nc(C)ccc3c2=O)cc1	/	/	i	-1%	-26%	35µM*
CCOc1cc(OCC)cc(C(=O)NC(=S)Nc2cccc(C(F)(F)F)c2)c1	0%	-21%	i	-1%	9%	/
CCOC(=O)c1c(N)n(-c2ccc(N)cc2)c2nc3ccccc3nc12	0%	26%	i	-4%	21%	i
CCOC(=O)C1CCCN(c2nc3c(S(=O)(=O)c4ccc(CC)cc4)nnn3c3ccsc23)C1 (stereo not drawn)	/	/	i	32µM*	12%	?
C=C(C)C(=O)N1CC2(CC(c3cccc(NC(=O)CC(c4ccccc4)c4ccccc4)c3)=NO2)C[C@H]1C(N)=O (stereo partly drawn)	1%	11%	i	-7%	-12%	32µM*
COc1ccc(CCNC(=O)Cn2nc(C)n3c(cc4cc(F)ccc43)c2=O)cc1OC	/	/	i	-4%	-4%	i
Cc1ccc(N2C(=O)C(CC(=O)Nc3cccc(F)c3)N(CCc3ccccc3F)C2=O)cc1 (stereo not drawn)	/	/	i	0%	20%	?
CCCCCCCCN1C(=O)[C@H](CC(=O)NCCC(C)C)C[C@@]2(C(=O)OCC)CCCC=C12	/	-1%	i	3%	-12%	?
COc1ccc2cc3cc(C(=O)NCc4ccccc4OC)oc3nc2c1	/	/	i	4%	13%	i
COc1ccc2c(=O)cc(C(=O)O)oc2c1	-3%	-2%	i	/	-1%[9.22 µM]	i
Cc1cc(C)cc(OC(C)C(=O)Nc2nonc2-c2ccc(Br)cc2)c1 (stereo not drawn)	/	/	i	0%	?	i
CCc1ccc2c(c1)NC(c1cccs1)=NC(c1ccc(F)cc1)=N2	/	/	i	1%	-5%	i
COc1ccc(NC(=O)C2CCCN(c3ncccn3)C2)cc1 (stereo not drawn)	-3%	-7%	i	/	6%	i
